The results in this text go back to PubChem BioAssay (NCATS).

Holding throughout (assay): qHTS profiling for inhibitors of Plasmodium falciparum proliferation (AID 504749); also: nearly all actives have a fitted effect of over 60% in size
What all share (conditions): P. falciparum in erythrocytes, SYBR Green DNA, 72 h; series mostly up to 28.7 µM
(Quantitative high-throughput screening tests each substance at several concentrations.)

One experiment concerns ATS95. The essentials: (§1)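 Readout was DNA-dye fluorescence from lysed cultures, ex 485/em 535 nm. Parasitized red cells had grown 72 h with compound; data scaled between 0.29 uM artemisinin and DMSO wells and corrected using vehicle-only plates.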
Another experiment concerns C2A. The essentials:
as §1

A further experiment concerns CP185. The essentials:
as §1

A further experiment concerns CP191. An outline of the steps: as §1
The next experiment relates to CP192. An outline of the steps:
as §1

Another experiment concerns CP201. An outline of the steps:
as §1

For another experiment, the system named is CP203. The essentials: as §1
The subject of the next experiment is CP211. An outline of the steps:
as §1

Another experiment relates to CP215. The essentials:
as §1

The next experiment relates to CP217. An outline of the steps:
as §1

For a further experiment, the system named is CP237. The essentials:
as §1

In a further experiment the test system is CP238. The essentials: as §1
In the next experiment the test system is CP247. An outline of the steps: as §1
In the next experiment the test system is CP250. An outline of the steps:
as §1

Another experiment relates to CP252. An outline of the steps: as §1
The next experiment deals with CP256. The essentials:
as §1

The test system of a further experiment is CP260. The essentials:
as §1

A further experiment deals with CP262. An outline of the steps: as §1
The test system of another experiment is CP265. An outline of the steps:
as §1

The next experiment has as its system CP194. An outline of the steps:
as §1

Records with an inconclusive call do not appear. Calls of active or inactive are those of the source. Calls follow the shape of the dose curve; as a rule, active = well fitted inhibition curve with a large enough effect; inconclusive = small, poorly fitted or top-dose-only effect; inactive = flat fitted curve, though single readings scatter.
Potency is read from the fitted curve at half-maximal effect.

With `O=P(O)(O)OC[C@H]1O[C@](O)(COP(=O)(O)O)[C@@H](O)[C@@H]1O`, the Potency entry with ATS95, with C2A, in the experiment with CP185, with CP191, with CP192 and in the experiment with CP201 was “inactive” in each case. Also, the Potency entry with CP203, with CP211, in the experiment on CP215, in the experiment with CP217, in the experiment on CP237 and in the experiment on CP238 was “inactive” throughout. In addition, the Potency entry in the experiment on CP247, in the experiment on CP250, with CP252, in the experiment on CP256, with CP260 and in the experiment with CP262 was “inactive” each time. The Potency result in the experiment with CP265 was “inactive”.

Regarding `CC(=O)[O][Al][O]C(C)=O`, the Potency result in the experiment with ATS95, in the experiment with C2A, in the experiment on CP185, with CP191, with CP194 and with CP201 was “inactive” each time. Besides, the Potency entry in the experiment on CP215, with CP217, in the experiment on CP237, with CP238, in the experiment on CP247 and with CP250 was “inactive” each time. In addition, the Potency result in the experiment with CP252, in the experiment on CP256, in the experiment on CP260, with CP262 and with CP265 was “inactive” in each case.

Turning to `COc1cc(NCCCC(C)N)c2ncccc2c1` (stereo not given), the Potency in the experiment with ATS95 was 11.2 µM (active); in the experiment on C2A, 10 µM (active); with CP185 it was 11.2 µM (active); in the experiment with CP191, 5.01 µM (active); with CP194, 7.57 µM (active); in the experiment with CP203, 7.57 µM (active). Besides, the Potency was 8.49 µM (active) with CP215; 11.2 µM (active) in the experiment on CP217; 7.08 µM (active) with CP237; 11.2 µM (active) in the experiment with CP238; 4.47 µM (active) in the experiment on CP247; 5.62 µM (active) with CP250. Besides, the Potency is 11.2 µM (active) with CP252; 4.47 µM (active) with CP256; 8.91 µM (active) in the experiment on CP260; 6.75 µM (active) in the experiment with CP262; 8.91 µM (active) in the experiment on CP265.

`CCOC(=O)Cc1ccc(-c2ccccc2)cc1`: the Potency entry with ATS95, in the experiment with C2A, in the experiment with CP185, in the experiment with CP194, in the experiment on CP201 and in the experiment with CP203 was “inactive” in each case. Further, the Potency result in the experiment with CP211, with CP215, with CP217, with CP237, in the experiment with CP238 and in the experiment on CP247 was “inactive” each time. Further, the Potency entry in the experiment with CP250, in the experiment with CP260 and with CP262 was “inactive” each time. Besides, the Potency in the experiment on CP265 is 0.0006 µM (active).

With `CCCOc1cc(N)ccc1C(=O)OCCN(CC)CC`, the Potency result in the experiment on ATS95, with C2A, in the experiment with CP185, with CP191, with CP192 and with CP194 was “inactive” in each case. The Potency entry in the experiment on CP201, in the experiment on CP203, with CP215, in the experiment on CP217, with CP237 and in the experiment on CP238 was “inactive” each time. Moreover, the Potency entry in the experiment on CP250, in the experiment on CP252, in the experiment with CP260, in the experiment with CP262 and with CP265 was “inactive” throughout.

`COc1ccccc1N1CCN(CCCC(=O)c2ccc(F)cc2)CC1`: the Potency entry in the experiment with ATS95, in the experiment on C2A, in the experiment with CP185, in the experiment on CP192, in the experiment on CP194 and in the experiment on CP201 was “inactive” in each case. The Potency result in the experiment with CP203, with CP211, in the experiment on CP215, with CP217, in the experiment on CP237 and with CP238 was “inactive” in each case. Also, the Potency result with CP247, in the experiment on CP250, in the experiment on CP252, with CP256, in the experiment with CP260 and with CP262 was “inactive” in each case. Also, in the experiment on CP265, the Potency entry was “inactive”.

For `CSCCC(N)C(=O)O` (stereo not given), the Potency entry with ATS95, with C2A, with CP185, with CP191, with CP192 and with CP217 was “inactive” in each case. Further, the Potency entry in the experiment on CP237, in the experiment on CP238, in the experiment with CP247, in the experiment on CP250, in the experiment on CP252 and in the experiment with CP256 was “inactive” in each case. Moreover, the Potency result in the experiment with CP260, with CP262 and in the experiment on CP265 was “inactive” in each case.

As to `OCCOCCOCCO`, the Potency result with ATS95, in the experiment on C2A, in the experiment with CP185, in the experiment with CP191, in the experiment with CP217 and with CP237 was “inactive” throughout. Also, the Potency result with CP238, with CP247, with CP250, in the experiment with CP252, with CP256 and with CP260 was “inactive” each time. The Potency entry with CP262 and in the experiment on CP265 was “inactive” each time. For the same compound, the Potency with CP215 was 16.9 µM (active).

Regarding `COc1ccc(C(=O)c2ccc(C)cc2)c(O)c1`, the Potency result in the experiment on ATS95, in the experiment on C2A, with CP185, with CP191, in the experiment on CP192 and in the experiment with CP194 was “inactive” each time. In addition, the Potency entry with CP201, in the experiment on CP203, in the experiment with CP215, with CP217, with CP237 and with CP238 was “inactive” in each case. Moreover, the Potency result in the experiment with CP247, in the experiment on CP250, in the experiment with CP252, with CP256, in the experiment on CP260 and in the experiment on CP262 was “inactive” in each case. In addition, in the experiment with CP265, the Potency result is “inactive”.

Regarding `CCCCCCCCCC(=O)NO`, the Potency result in the experiment on ATS95, in the experiment on C2A, in the experiment with CP185, with CP192, in the experiment on CP194 and in the experiment with CP201 was “inactive” in each case. In addition, the Potency result with CP203, in the experiment with CP211, in the experiment with CP215, in the experiment with CP217, with CP237 and in the experiment with CP238 was “inactive” throughout. Further, the Potency entry in the experiment on CP247, with CP250, in the experiment with CP252, in the experiment with CP256, with CP260 and with CP262 was “inactive” throughout. Besides, the Potency entry in the experiment with CP265 was “inactive”.

With `O=C(O)CC/C=C\CC[C@@H]1[C@@H](N2CCCCC2)[C@@H](O)C[C@@H]1OCc1ccc(-c2ccccc2)cc1`, the Potency result in the experiment with ATS95, in the experiment with C2A, with CP185, in the experiment with CP192, in the experiment with CP194 and with CP201 was “inactive” each time. In addition, the Potency result in the experiment on CP203, in the experiment on CP211, with CP215, in the experiment on CP217, in the experiment with CP238 and in the experiment on CP247 was “inactive” in each case. The Potency entry in the experiment with CP250, in the experiment with CP252, with CP256, in the experiment with CP260, with CP262 and in the experiment on CP265 was “inactive” each time.

In the case of `CC12CCC(C1)C(C)(C)C2=O` (stereo not given), the Potency result in the experiment with ATS95, in the experiment on C2A, in the experiment on CP185, in the experiment with CP191, in the experiment on CP192 and with CP194 was “inactive” each time. Besides, the Potency entry in the experiment on CP201, in the experiment with CP211, in the experiment on CP215, with CP217, in the experiment on CP237 and with CP238 was “inactive” in each case. Besides, the Potency result in the experiment on CP247, in the experiment with CP250, in the experiment on CP252, with CP256, in the experiment with CP260 and in the experiment on CP262 was “inactive” in each case. For the same compound, the Potency result in the experiment on CP265 was “inactive”.
